The source of these data is PubChem BioAssay (NCI).

Structures are written as SMILES. This is part of a sample that, as a whole, favours compounds with a hit. Of some 83,000 tested, about 20% had one in any assay.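 The test compound was applied at a single concentration to cells in 96-well plates for 48 hours, and percent growth was recorded.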 Unmarked numbers belong to inactive results. Active and inactive are the calls of the source.

The assay relates to SK-OV-3 ovarian. Briefly: NCI-60 one-dose screen, 48 h (100 = growth as untreated, 0 = no growth, -100 = all killed). The following applies: 10 µM unless noted. How it is done: Growth inhibition of the SK-OV-3 human tumor cell line is measured as a screen for anti-cancer activity. Cells are grown in 96 well plates and exposed to the test compound for 48 hours. Compounds are tested at a single concentration, which is 10^-5 M for most compounds. The reported endpoint is percent growth (GI% or GIPRCNT), where numbers from 0 - 100% represent growth inhibition, and numbers from -100% - 0 represent cell death. For example, a value of 40 represents 60% growth inhibition. A value of 0 means no net growth occurred over the course of the experiment. A value of -40 indicates 40% of cells at the beginning of the experiment died by the end of the experiment. A value of -100 means all cells are dead at the end of the experiment.
NCI-60 Human Tumor Cell Lines Screen was performed using the standard one-dose NCI protocol, which is described in more detail at https://dtp.cancer.gov/discovery_development/nci-60/default.htm.
Compounds with GIPRCNT values below 10 were considered active. Activity score was based on GIPRCNT using the following formula: […]
Score is 0 for GIPRCNT values of 100 or above, 50 for GIPRCNT values of 0, and 100 for GIPRCNT values of -100.
`COc1cc2cc(Oc3ccc(NC(=O)Nc4cccc(C(F)(F)F)c4)cc3)c(C)nc2cc1OCCN1CCOCC1`: the growth is 92%.

In the case of `O=S(=O)(Nc1ccc(-c2nc(-c3cccc(OCCN4CCOCC4)c3)c(-c3ccnc(Br)c3)[nH]2)cc1)c1ccccc1`, the growth was 59.1%. Regarding `COc1ccc(NC(=O)n2nc(/C=C\c3ccc(O)c(OC)c3)cc2/C=C\c2ccc(O)c(OC)c2)cc1`, the growth is 60.7%.

On to `NS(=O)(=O)c1ccc(-n2nc(C(=O)N/N=C\c3ccc(F)cc3)cc2-c2ccc(Br)cc2)cc1`, for which the growth is 88.6%. Regarding `COc1cccc(Cc2cc(-c3ccccc3)nn(CC(=O)c3ccccc3)c2=O)c1`, the growth is 89.6%.

Consider `O=C(CCN1C(=O)/C(=C/c2ccc(O)cc2)SC1=S)Nc1ccccc1`, for which the growth is 65.9%. For the compound `Cc1nn(-c2ccccc2)c(-n2ccnc2)c1/C=N/Nc1nc(-c2ccc(Cl)c(Cl)c2)cs1`, the growth was 89.5%.

In the case of `COc1cc(CCCO)c(OC)c(OC)c1OC`, the growth was 107%. Next, `COc1cc2cc(Oc3ccc(NC(=O)Nc4ccc(F)c(C(F)(F)F)c4)cc3)c(C)nc2cc1OCCN1CCOCC1`: 41.3%. The value for `O=C(CS(=O)c1oc(-c2cccs2)nc1S(=O)(=O)c1ccc(Br)cc1)c1ccccc1` (stereo not given) was 89.8%; that for `COc1nc2ccccc2cc1-c1nc2c(cnn2-c2ccc(Br)cc2)c(=O)[nH]1` was 15.1%; that for `CCOC(=O)c1c2c(n(-c3ccc(C#N)cc3)c1-c1ccccc1)C=CCC2` was 89.6%. Next, `CCOC(=O)Cn1c(C)c(/C=N/NC(=O)c2cc3c(ccc4ccccc43)o2)c2ccccc21`: 6.12% (active); `NCCCNc1nc2ccccc2c2c(=O)c3cc(C(F)(F)F)ccc3sc12`: 84.3%. As to `O=c1cc(SCc2ccccc2)nc[nH]1`, the growth was 114%.

In the case of `O=C1c2cccc3cccc(c23)C(=O)N1Nc1nc(N2CCOCC2)nc(N2CCN(c3ccccc3)CC2)n1`, the growth was 54.8%. Next, `CN1CCN(c2ccc(-c3cc4c(Nc5ccc(F)c(Cl)c5)ncnn4c3)cn2)CC1`: 110%; `Cc1[nH]c(C(=O)Nc2ccc(C(=O)N3CCNCC3)cc2OC(C)C)c(Cl)c1Cl`: 89.3%; `O=C(O)c1cn(C2CC2)c2cc(N3CCN(C(=O)Nc4nc(-c5ccc(Cl)cc5)cs4)CC3)c(F)cc2c1=O`: -2.39% (active). As for `COc1cc(C(=O)/C=C/c2ccc(OCCCCCC[P+](c3ccccc3)(c3ccccc3)c3ccccc3)cc2)cc(OC)c1OC`, the growth is -35.9% (active).

Take `O=c1ccc(N=Nc2ccccc2)ccc1Cl`: the growth is 93.8%.

On to `NCCCNc1nc2ccccc2c2c(=O)c3cccc(F)c3sc12`, for which the growth was 58.5%.

As for `CN1CCN(Cc2ccc(NC(=O)c3ccc(C(C)(C)C)c(C#Cc4cnc5cccnn45)c3)cc2C(F)(F)F)CC1`, the growth was -56.6% (active).

Turning to `Cc1ccc(-c2nc(SCC(=O)Nc3nc(-c4ccc(Cl)cc4)cs3)[nH]c(=O)c2C#N)cc1`, the growth is 100%.

For `Cc1c(C(=O)/C=C/Nc2c(Cl)cc(S(N)(=O)=O)cc2Cl)sc2nc3ccccc3n12`, the growth is 111%. Turning to `COc1ccc(N)c(N)c1`, the growth is 96.9%. Take `Nc1ccccc1-c1cc2c(c3c1[nH]c1ccccc13)CCCCC2`: the growth is 115%. `NCCCNc1nc2ccc(Cl)cc2c2c(=O)c3cc(F)ccc3sc12`: the growth was 89.4%. With `COc1nc2ccccc2cc1-c1nc2c(cnn2-c2ccccc2)c(=O)[nH]1`, the growth was 53.8%.

As for `COc1ccc(-c2nc(NCCO)[nH]c(=O)c2C#N)cc1`, the growth is 97.7%. The value for `COc1ccc(-c2cnc3ccccc3n2)cc1` was 98.5%; that for `COc1cccc(Oc2ccccc2NC(=O)CNC(=O)c2cccc3ccccc23)c1` was 42.2% [5 µM]; that for `CCOC(=O)C1=C(N)Oc2c(sc3c(C)cccc23)C1c1ccc(OC)cc1` (stereo not given) was 57.7%.

Turning to `CCOC(=O)CC1C(COC(=O)NC)OC(n2cnc3c(NC(=O)Nc4ccccc4)ncnc32)C1O[Si](C)(C)C(C)(C)C` (stereo not given), the growth is 94.9%. In the case of `N#Cc1c(-c2ccc(Cl)cc2)nc2c(c(-c3ccccc3)nn2-c2ccccc2)c1-c1ccc(O)cc1`, the growth was 96.9%.

In the case of `COc1ccc(S(=O)(=O)n2cc(C3OC(c4cc(OC)c(OC)c(OC)c4)=NN3C(C)=O)c3ccccc32)cc1OC` (stereo not given), the growth was 96.6%. Next, `COc1cc(C(=O)N2N=C(c3ccc(S(C)(=O)=O)cc3)CC2c2ccco2)cc(OC)c1OC` (stereo not given): 84.3%.

`OC(COc1ccccc1)CN1CCN(c2ccc(Cl)cc2)CC1` (stereo not given): the growth was 102%. For the compound `COc1ccc(/C=C/c2c(C(=O)/C=C/c3ccc(Cl)cc3)c(C)nc3ccccc23)cc1`, the growth was 64.5%.

As to `COc1cc(C(=O)N/N=C/c2cc3cc(OCc4ccccc4)ccc3nc2OC)cc(OC)c1OC`, the growth is 91.1%.
